Test systems include DU-145 prostate; K-562 leukemia; MALME-3M melanoma; MDA-MB-231 breast; RXF 393 renal; SF-268 CNS; SF-295 CNS; SF-539 CNS; UACC-257 melanoma; M14 melanoma; HCT-15 colon; HT29 colon; SNB-75 CNS; SNB-19 CNS; U251 CNS; PC-3 prostate; SK-MEL-5 melanoma; UACC-62 melanoma; LOX IMVI melanoma; SK-MEL-28 melanoma.
What all share (assay): NCI-60 one-dose screen, 48 h (100 = growth as untreated, 0 = no growth, -100 = all killed)
Common to all, as to conditions: 10 µM unless noted

The results in this text go back to PubChem BioAssay (NCI).

The panel holds about 83,000 compounds, 20% with a hit somewhere; the sample as a whole holds those more often.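 Interpretation: 100, growth as untreated; towards 0, rising growth inhibition; 0, no net growth; 0 to -100, cell death. Compounds scoring below 10 were considered active.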 Values without a mark were called inactive. The source made the active and inactive calls.

For `CCCCC1CCCC12NC(=O)NC2=O` (stereo not given), the growth is 109% with DU-145 prostate; 127% in the assay on K-562 leukemia; 100% in the assay on MALME-3M melanoma; 107% with MDA-MB-231 breast; 113% in the assay with RXF 393 renal; 99.5% with SF-268 CNS. For the same compound, the growth in the assay on SF-295 CNS is 109%; in the assay on SF-539 CNS it was 113%; in the assay on UACC-257 melanoma, 112%; in the assay on M14 melanoma, 109%; with HCT-15 colon, 103%; with HT29 colon, 110%. Further, the growth in the assay with SNB-75 CNS was 107%; with SNB-19 CNS, 104%; in the assay with U251 CNS it was 99.5%; in the assay with PC-3 prostate, 95%; with SK-MEL-5 melanoma it was 117%; with UACC-62 melanoma, 93.8%. For the same compound, the growth was 88.9% in the assay with LOX IMVI melanoma and 113% with SK-MEL-28 melanoma.
As for `C=C1CC[C@@]2(C#N)[C@H]3[C@H](CC[C@@H]2C)[C@@H](C)C[C@@H](CC(C)(C)C#N)[C@H]13`, the growth with DU-145 prostate was 45.4%; in the assay on K-562 leukemia, 9.97% (active); in the assay with MALME-3M melanoma, 103%; in the assay with MDA-MB-231 breast, 61.3%; in the assay with RXF 393 renal it was 86.2%; in the assay with SF-268 CNS, 47%. The growth was 14.4% in the assay with SF-295 CNS; 43.9% with SF-539 CNS; 71.9% with UACC-257 melanoma; 20.9% in the assay with M14 melanoma; 43.6% in the assay on HCT-15 colon; 46.8% with HT29 colon. The growth in the assay on SNB-75 CNS was 44.6%; with SNB-19 CNS, 56.4%; in the assay with U251 CNS, 46.4%; in the assay on PC-3 prostate, 23.2%; with SK-MEL-5 melanoma, 37.5%; in the assay with UACC-62 melanoma it was 43.5%. Besides, the growth is 26.6% in the assay on LOX IMVI melanoma and 60.3% with SK-MEL-28 melanoma.
In the case of `CCOC(=O)c1cn2ncnc(Oc3ccc(NC(=O)NCCN4CCOCC4)c(Cl)c3)c2c1C`, the growth is 109% in the assay with DU-145 prostate; 98.3% in the assay with K-562 leukemia; 91.5% with MALME-3M melanoma; 100% with MDA-MB-231 breast; 94.2% in the assay with RXF 393 renal; 94.9% in the assay with SF-268 CNS. Moreover, the growth in the assay with SF-295 CNS was 98.4%; in the assay with SF-539 CNS it was 95.6%; with UACC-257 melanoma, 95.8%; in the assay with M14 melanoma it was 91.3%; in the assay on HCT-15 colon, 96.3%; with HT29 colon, 104%. In addition, the growth with SNB-75 CNS was 76.8%; with SNB-19 CNS, 95.1%; in the assay on U251 CNS, 98.4%; in the assay with PC-3 prostate, 91.2%; in the assay with SK-MEL-5 melanoma it was 98.5%; in the assay with UACC-62 melanoma, 97.6%. The growth in the assay on LOX IMVI melanoma was 99.7%; in the assay with SK-MEL-28 melanoma, 97.1%.
In the case of `O=c1ccc(N=Nc2ccc([N+](=O)[O-])cc2)ccc1O`, the growth was 38.4% in the assay on DU-145 prostate; 13.7% in the assay on K-562 leukemia; 22.9% in the assay on MALME-3M melanoma; 13.9% with MDA-MB-231 breast; 46% in the assay on RXF 393 renal; 23.2% with SF-268 CNS. In addition, the growth is 12.6% in the assay with SF-295 CNS; 16.7% with SF-539 CNS; 21.9% in the assay with UACC-257 melanoma; 44.6% with M14 melanoma; 13.2% in the assay with HCT-15 colon; 25.9% in the assay with HT29 colon. Further, the growth in the assay on SNB-75 CNS is 30.7%; in the assay with SNB-19 CNS it was 19%; in the assay on U251 CNS, 17.4%; in the assay with PC-3 prostate, 34.2%; in the assay on SK-MEL-5 melanoma it was 9.1% (active); with UACC-62 melanoma, 15.2%. Also, the growth in the assay with LOX IMVI melanoma is 3.95% (active); in the assay with SK-MEL-28 melanoma, 41.1%.
Take `C[N+]1=C(/C=C/c2ccc(O)c3ncccc23)C(C)(C)c2ccccc21`: the growth is 85.2% in the assay on DU-145 prostate; 16.5% in the assay on K-562 leukemia; 115% in the assay with MALME-3M melanoma; 64.6% with MDA-MB-231 breast; 32.5% in the assay with RXF 393 renal; 81.8% with SF-268 CNS. Besides, the growth with SF-295 CNS is 72.9%; in the assay with SF-539 CNS, 25.9%; with UACC-257 melanoma, 85.3%; with M14 melanoma it was 67.5%; with HCT-15 colon it was 25%; in the assay on HT29 colon it was 96.9%. For the same compound, the growth in the assay with SNB-75 CNS was 30.8%; in the assay with SNB-19 CNS it was 27.9%; in the assay with U251 CNS, 17.1%; in the assay on PC-3 prostate, 71.2%; with SK-MEL-5 melanoma, 1.13% (active); in the assay with UACC-62 melanoma, 39.2%. In addition, the values for the growth in the assay on LOX IMVI melanoma and in the assay on SK-MEL-28 melanoma were 40.4% and 51.5%, respectively.
With `CCS(=O)(=O)c1ncnc2nc[nH]c12`, the growth was 112% in the assay with DU-145 prostate; 101% in the assay on K-562 leukemia; 106% in the assay on MALME-3M melanoma; 111% in the assay with MDA-MB-231 breast; 113% in the assay with RXF 393 renal; 104% in the assay on SF-268 CNS. For the same compound, the growth was 99.8% with SF-295 CNS; 95.1% in the assay on SF-539 CNS; 93.1% in the assay on UACC-257 melanoma; 88.1% in the assay on M14 melanoma; 101% with HCT-15 colon; 93.2% with HT29 colon. Besides, the growth in the assay on SNB-75 CNS was 90.9%; with SNB-19 CNS, 97.9%; with U251 CNS it was 95.6%; in the assay on PC-3 prostate, 76.4%; in the assay with SK-MEL-5 melanoma, 98.7%; in the assay on UACC-62 melanoma it was 94.1%. In addition, the growth was 101% with LOX IMVI melanoma and 107% with SK-MEL-28 melanoma.
Regarding `CCN(CC)c1ccc(C2=NN(C(C)=O)C(c3cc(OC)c(OC)c(OC)c3)C2)cc1` (stereo not given), the growth with DU-145 prostate is -39.4% (active); with K-562 leukemia it was -4.46% (active); in the assay with MALME-3M melanoma it was 21.7%; in the assay on MDA-MB-231 breast, 3.7% (active); in the assay with RXF 393 renal, -44% (active); in the assay with SF-268 CNS, 18.8%. For the same compound, the growth is 7.69% (active) with SF-295 CNS; 2.39% (active) in the assay on SF-539 CNS; 55.9% with UACC-257 melanoma; -28.8% (active) in the assay with M14 melanoma; 12.8% with HCT-15 colon; 8.86% (active) in the assay with HT29 colon. The growth in the assay with SNB-75 CNS was 17.8%; in the assay on SNB-19 CNS, 40.1%; in the assay on U251 CNS it was 18.7%; with PC-3 prostate, 20.4%; in the assay with SK-MEL-5 melanoma, 23.4%; in the assay with UACC-62 melanoma, 13.1%. Also, the figures for the growth with LOX IMVI melanoma and in the assay with SK-MEL-28 melanoma were 31.5% and 51.8%, respectively.
`O=c1c2cc(C(F)(F)F)ccc2sc2c(NCCCNCCO)nc3ccccc3c12`: the growth in the assay with DU-145 prostate is -71.6% (active); in the assay on K-562 leukemia it was -47.1% (active); with MALME-3M melanoma it was 75.2%; in the assay with MDA-MB-231 breast, -58.7% (active); with RXF 393 renal, 42.6%; with SF-268 CNS, 36.6%. The growth is 42.7% with SF-295 CNS; -79.1% (active) with SF-539 CNS; 92% in the assay with UACC-257 melanoma; -38.9% (active) with M14 melanoma; -67.2% (active) in the assay on HCT-15 colon; -41.4% (active) in the assay on HT29 colon. In addition, the growth in the assay on SNB-75 CNS is 56.9%; in the assay with SNB-19 CNS, 23.2%; with U251 CNS it was -60.6% (active); in the assay on PC-3 prostate, 23%; in the assay with SK-MEL-5 melanoma it was 38.3%; in the assay on UACC-62 melanoma, 74.8%. Also, the growth in the assay with LOX IMVI melanoma was -95.6% (active); in the assay with SK-MEL-28 melanoma, 55.5%.
